Compound activity from PubChem BioAssay.
Only some compounds are listed: those with a hit (about 11% of all), similar ones and a draw of the others.
3T3 cytotox – Cytotoxic Profiling in NIH 3T3 Cell Line of Diverse Libraries Using Quantitative High-Throughput Screening; Potency, µM (top dose mostly 96.7 µM), for the others: at the top dose activity change, negative = cytotoxicity, actives largely listed as inhibitors; NIH 3T3 viability, CellTiter-Glo ATP luminescence, 48-72 h; 94,000 compounds, 4.3% hits; note: nearly all actives have a fitted effect of over 55% in size
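Cytotoxicity was measured by CellTiter-Glo ATP luminescence after 48 or 72 h compound exposure at 37 °C. Mouse NIH 3T3 fibroblasts were seeded at 400 cells/well and dosed by 23 nL pin transfer.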
HEK293 tox – Cytotoxic Profiling in HEK 293 Cell Line of Diverse Libraries Using Quantitative High-Throughput Screening; HEK 293 viability, ATP luminescence (CellTiter-Glo), 48-72 h; Potency, µM (titrated, usually from 115 µM), for inactives: top-dose activity change, negative = cytotoxicity, usual class: inhibitors; 94,000 compounds, 6.6% hits; AID 1345083, 2018; note: nearly all actives have a fitted effect of over 60% in size
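HEK 293 seeded at 250 cells/well receive compound via pintool. After 48 or 72 hr at 37 degree Celsius, 5% CO2 and 95% humidity, CellTiter-Glo is dispensed and luminescence read following 10 min at room temperature.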
FLuc inh – Firefly luciferase inhibition profiling of diverse chemical library using quantitative high-throughput screening; Luciferin 4-monooxygenase (Photinus pyralis), P08659; purified P. pyralis luciferase, luminescence, biochemical; Potency, µM (series often up to 115 µM), usual class: inhibitors; 76,000 compounds, 2.5% hits; note: nearly all actives have a fitted effect of over 65% in size
Target sequence (P08659 whole entry, looked up): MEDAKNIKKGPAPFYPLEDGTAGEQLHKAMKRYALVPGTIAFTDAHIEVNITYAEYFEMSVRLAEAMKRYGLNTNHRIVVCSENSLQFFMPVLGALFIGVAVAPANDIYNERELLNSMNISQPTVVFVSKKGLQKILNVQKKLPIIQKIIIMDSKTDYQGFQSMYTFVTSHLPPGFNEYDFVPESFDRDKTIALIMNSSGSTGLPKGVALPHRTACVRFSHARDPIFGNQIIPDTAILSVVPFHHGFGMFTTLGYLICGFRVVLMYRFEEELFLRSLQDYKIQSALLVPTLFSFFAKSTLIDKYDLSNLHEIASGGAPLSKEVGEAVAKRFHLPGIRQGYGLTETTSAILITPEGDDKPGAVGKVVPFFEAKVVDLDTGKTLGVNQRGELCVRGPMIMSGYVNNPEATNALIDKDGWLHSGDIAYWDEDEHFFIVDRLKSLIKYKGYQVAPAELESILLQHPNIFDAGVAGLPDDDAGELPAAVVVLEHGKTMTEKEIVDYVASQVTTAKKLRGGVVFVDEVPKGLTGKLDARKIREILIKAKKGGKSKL
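Purified 10nM P. pyralis luciferase with 10uM D-luciferin and 10uM ATP in 50mM Tris acetate pH 7.5, 10mM Mg acetate, 0.01% Tween-20, 0.05% BSA. qHTS titration; luminescence read by CCD imager.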
hNpr1 antagonist – Natriuretic polypeptide receptor (hNpr1) antagonism - Primary qHTS. Potency, µM (titrated, usually from 46.3 µM), for the others: at the highest dose activity change, negative = inhibition, hits mostly inhibitors. Atrial natriuretic peptide receptor 1 (Homo sapiens), P16066. HEK293 hNpr1 GloSensor cGMP, ANP-stimulated luminescence. 76,000 compounds, 1.6% hits; calls by dose curve; note: nearly all actives have a fitted effect of over 60% in size
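HEK293 cells stably expressing human Npr1 and cGMP GloSensor pGS-40F, loaded 2 h with 2% GloSensor reagent, given compound 30 min at room temperature. Luminescence read before and 20 min after 0.1 nM hNppA.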
Starred values were filed as active, the others as inactive; i = inactive; ? = inconclusive; . = no result shown; [ ] = dose if it differs, or a comment. Unless noted, calls come from the whole dose curve; as a rule, active = well fitted curve in the direction sought with a large enough effect; inconclusive = small, poorly fitted or top-dose-only effect, or another doubt; inactive = no such curve, though single readings can be large; an effect the other way counts as inactive or inconclusive. % is set by controls: 0 for no effect and ±100 for the full control effect; potency is the fitted concentration of half-maximal effect.

SMILES | 3T3 cytotox | HEK293 tox | FLuc inh | hNpr1 antagonist
O=C(c1cccc(C(F)(F)F)c1)N1CCOCC2(CN(Cc3ccccc3)C2)C1 | 7.1µM* | 7.1µM* | i | -3%[70.6 µM]
CC(C)NC(=O)c1ccccc1OCC1CCCN(Cc2ccc(F)cc2)C1 (centres undefined) | ? | 40µM* | i | 4%
COc1ccc2[nH]c(C[C@@H]3C[C@@H](C(C)C)[C@H](CNCc4cccnc4)C=C3C)nc2n1 | 89µM* | 63µM* | i | -16%[70.6 µM]
COc1cccc(NC(=O)C2(C)CCc3cnc(NCc4ccccc4)nc32)c1 (centres undefined) | ? | 71µM* | i | -24%[70.6 µM]
Cc1nc(C2CC(O)C2)cc(N2CCN(c3cnn(C)c(=O)c3)CC2)n1 (centres undefined) | -1% | i | i | 2%
Cc1noc2c(-c3cccnc3NCCCn3ccnc3)cc(-c3ccccc3)nc12 | ? | 71µM* | i | 1%[70.6 µM]
COCC(=O)N1CCC2(C1)C(=O)N(CCc1ccccc1)c1ccccc12 (centres undefined) | -17% | -23% | i | 1%
CCN1c2cc(C(=O)Nc3ccc(C)c(F)c3)ccc2C(=O)N2CCCCCC21 (centres undefined) | 40µM* | ? | i | 0%
COc1ccc(N2C(=O)CSC23CCN(C(=O)CC(C)C)CC3)cc1 | ? | i | i | 5%
COc1ccc(Nc2cnc3ccc(N4CCOCC4)nn23)cn1 | ? | ? | i | -1%[70.6 µM]
Cc1ccc(-c2cc3c(=O)n(CCNC(=O)c4cc(F)ccc4F)ccn3n2)c(C)c1 | -19% | -10% | ? | -20%
Cc1nn(-c2ccccn2)c(C)c1[C@@H]1C=C[C@@H](NC(=O)CCC(=O)O)C1 | -9%[174 µM] | -23%[172 µM] | i | 0%[70.6 µM]
COCCOC1CCOC2(CCN(C(=O)CCc3nc4ccccc4s3)CC2)C1 (centres undefined) | -7% | -6% | i | -15%
CN1Cc2ccc(Nc3ccccc3)nc2C(C)(C(=O)NCc2cccs2)C1 (centres undefined) | ? | 71µM* | i | -20%[70.6 µM]
CN1C(=O)[C@@H]2C[C@@H](CN2Cc2ccc3c(c2)OCO3)Oc2ccccc21 | -17%[138 µM] | -20%[172 µM] | i | -18%[70.6 µM]
COc1ccc(-c2cc3c(=O)n(CCNC(=O)c4ccsc4)ccn3n2)cc1 | -20% | ? | 4.5µM* | -24%
CNC(=O)c1ccc2c(c1)NC(C)(CNc1ccccc1)CO2 (centres undefined) | -24%[138 µM] | ? | i | -4%[70.6 µM]
Cc1ncccc1C(=O)N1CC(Oc2ccccc2-c2nc(-c3ccccc3)no2)C1 | ? | ? | 40µM* | -4%
O=C(c1ccc(Cl)cc1)N1CC2(CCCN(Cc3cccnc3)C2)Cc2ccccc21 (centres undefined) | ? | 40µM* | . | .
O=C1N2CCCC2CN1C1CCN(Cc2ccc(C(F)(F)F)cc2)CC1 (centres undefined) | ? | 40µM* | i | ?
O=C(C1CCCC1)N1CCC(C(=O)N2CCC(N3Cc4ccccc4C3=O)CC2)CC1 | -1% | -8% | . | .
Cc1ccccc1-c1noc(CNCc2nc3ccc(Cl)cc3[nH]2)n1 | ? | 79µM* | i | -3%
CCOc1ccccc1CN1CCC2(CCN(C(=O)Cc3ccc(F)cc3)CC2)Oc2ccccc21 | ? | 35µM* | i | 6%
Cc1cccc(C(=O)N2CCc3[nH]nc(C(=O)NCCCc4ccccc4)c3C2)c1 | ? | ? | i | 0%
O=C(CN1CCCCC1)NC1CC(=O)N(Cc2cccc3ccccc23)C1 (centres undefined) | 0% | 3% | i | -3%
SMILES | 3T3 cytotox | HEK293 tox | FLuc inh | hNpr1 antagonist
CC(=O)N1CCN(C(=O)c2ccc3nc(-c4cccc(C)n4)oc3c2)CC1 | -20% | -7% | . | .
N#Cc1ccc2nc([C@H]3CCN(Cc4ccccc4)C3)[nH]c2c1 | 40µM* | 50µM* | ? | 2%[70.6 µM]
COc1ccc(Cl)cc1-c1ncc2c(n1)OCCN(c1ccccc1)C2=O | 40µM* | 4%[172 µM] | ? | 5%[70.6 µM]
COC1CCOC2(CCN(C(=O)NCCc3ccccc3)CC2)C1 (centres undefined) | 2% | 5% | 28µM* | -3%
CC(C)(C)CC(=O)N1CCC2(CC1)C(=O)N(CC(=O)Nc1ccc(F)cc1)CN2c1ccccc1 | ? | ? | i | -1%
COCCN1CCCCCC(O)c2cc(C(=O)NCCCN3CCCc4ccccc43)ccc21 (centres undefined) | ? | 40µM* | i | -8%
Cc1cnc(C(=O)N[C@@H]2CCC[C@@H]2C(=O)N2CCC(Cc3ccccc3)CC2)cn1 | -25% | ? | i | 3%
O=C(OCc1ccccc1)N1CCOCC12CCN(Cc1ccccc1)CC2 | ? | 25µM* | i | -14%[70.6 µM]
O=C(NCc1ccccc1)N1CCC(N2C(=O)C3(CCCCC3)C2c2ccncc2)CC1 (centres undefined) | -4% | i | i | -1%
O=C(C1CCCN(S(=O)(=O)N2CCCC2)C1)N1CCC(Cc2nncn2-c2ccccc2)CC1 (centres undefined) | -8% | i | . | .
CC1CCC2(CC1)NC(=O)N(CC(=O)Nc1ccc(Cl)cc1)C2=O (centres undefined) | 11µM* | ? | i | 1%
Cc1noc(-c2nc(-c3cccc(F)c3)no2)n1 | -6% | ? | ? | -19%
CNC(=O)c1cc(C2CC2)nc2c1c(C1CCN([S+](=O)([O-])c3ccc(C)cc3)CC1)nn2C | ? | 50µM* | . | .
Cc1cc(C(=O)NCc2c(C)ncc3c2CCNC3)ccc1F | 0% | -15% | i | 4%
O=c1c2cc(-c3cccs3)nn2ccn1CC(O)c1ccc(F)cc1 (centres undefined) | -2% | -10% | i | -23%
Cc1ccccc1C(=O)N1CCC2(CC1)Cc1ccccc1NC2=O | ? | 35µM* | i | 25%
O=C1Cc2c(-c3ccc4c(c3)OCO4)n[nH]c2CN1CC1CCOCC1 | 10µM* | -28%[172 µM] | i | 3%[70.6 µM]
COc1cccc(CN2CCOc3ccc(C(=O)NCc4ccc(C)cc4)cc3C2)c1 | ? | ? | i | -25%
Cc1ccc(OCc2nc(C3CCCN3C(=O)C3CC3)no2)cc1 (centres undefined) | -8% | 3% | i | -4%
O=C(c1ccncc1)N1CCC2(CC1)CC(c1cccc(C(F)(F)F)c1)=NO2 | -23% | 89µM* | . | .
COc1cc(CN2CCC(C)(NC(C)=O)CC2)cc(NCc2ccccc2)c1 | -10%[138 µM] | ? | i | 2%[70.6 µM]
O=C(Nc1cnc2c(c1)CCC2)c1cccc(F)c1 | ? | -29% | . | .
Cc1ccc(NC(=O)CN2C(=O)NC(c3ccc(Cl)cc3)C3=C2COC3=O)c(C)c1 (centres undefined) | ? | ? | i | -20%
Cc1ccc(C2Cn3nnc(C(=O)N4CCC(C(=O)NCCC5=CCCCC5)CC4)c3CO2)cc1 (centres undefined) | i | 10% | 10µM* | -1%
O=C(NCCc1ccccc1)c1cn2cc(-c3ccc(C(F)(F)F)cc3)sc2n1 | -12% | -4% | . | .
c1ccc(-c2noc(CC3CCOC4(CCN(Cc5cccnc5)CC4)C3)n2)cc1 (centres undefined) | ? | 25µM* | i | ?
